Screens (PubChem BioAssay)
The list is not random: actives were taken first. Their share in the collection is about 3%.
VDR inh: inhibitors of human vitamin D receptor; P11473; hit rate 0.93% among 400,000; VDR-SRC2-3 peptide fluorescence polarization, 2 h; Potency, µM, without a hit: max response, negative = inhibition, hits mostly inhibitors
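Fluorescence polarization assay of small-molecule disruption of VDR binding to coregulator peptide SRC2-3. Compounds and controls pin-transferred, then read after 2 h incubation at ambient room temperature.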
KAT2A inh: blocks human GCN5L2 histone acetyltransferase; GCN5L2 HAT assay, ThioGlo1 CoA-SH fluorescence; Potency, µM (doses to about 58.9 µM), inactives show at the highest dose activity change, negative = inhibition, most hits filed as inhibitors; hit rate 0.21% among 390,000; AID 504327
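qHTS, 1536-well. 20nM enzyme, pH 7.5 HEPES/EDTA/Tween-20 buffer; 15 min compound preinc., RT. Start: 75uM H3(1-25), 70uM AcCoA, 50uM ThioGlo1. Read Ex340/Em540 at t=0 (autofluorescence flag) and t=20 min.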
ALOX12 inh: blocks human arachidonate 12S-lipoxygenase. Potency, µM (highest dose often 108 µM), for the others: at the highest dose activity change, negative = inhibition, usual class: inhibitors. P18054. hit rate 1.1% among 580,000. purified 12hLO, xylenol orange hydroperoxide absorbance
Target sequence (P18054 whole entry, looked up): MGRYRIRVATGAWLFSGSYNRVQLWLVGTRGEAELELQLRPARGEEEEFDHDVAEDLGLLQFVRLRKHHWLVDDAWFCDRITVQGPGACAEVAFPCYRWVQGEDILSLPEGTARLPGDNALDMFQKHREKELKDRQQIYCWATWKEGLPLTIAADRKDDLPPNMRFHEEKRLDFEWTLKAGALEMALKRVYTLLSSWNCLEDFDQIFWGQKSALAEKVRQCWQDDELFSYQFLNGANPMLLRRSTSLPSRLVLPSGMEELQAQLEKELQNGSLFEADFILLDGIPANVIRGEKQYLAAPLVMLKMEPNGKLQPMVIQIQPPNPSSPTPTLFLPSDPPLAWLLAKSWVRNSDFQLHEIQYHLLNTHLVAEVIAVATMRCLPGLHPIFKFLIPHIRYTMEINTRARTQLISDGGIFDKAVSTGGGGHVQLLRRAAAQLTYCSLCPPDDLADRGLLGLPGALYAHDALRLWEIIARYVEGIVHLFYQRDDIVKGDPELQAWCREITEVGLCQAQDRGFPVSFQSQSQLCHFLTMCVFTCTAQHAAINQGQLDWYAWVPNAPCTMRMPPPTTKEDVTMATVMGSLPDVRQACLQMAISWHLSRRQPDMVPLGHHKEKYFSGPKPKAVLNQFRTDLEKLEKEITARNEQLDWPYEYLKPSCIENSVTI
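Purified human 12hLO (150 nM final) in 25 mM Hepes, 0.01% Triton X-100, pH 7.0 was preincubated 15 min at room temperature with compound. Then 40 uM arachidonic acid was added, 30 min. Hydroperoxide was read by Fe-XO absorbance ratio 573/405 nm.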
PLK1 PBD block: PLK1 (human) polo-box domain binding inhibition | P53350 | Plk1 PBD binding of FITC phosphopeptide, fluorescence polarization | Potency, µM, for the others: max response, negative = inhibition, actives largely listed as inhibitors | hit rate 2.8% among 360,000 | AID 720504; also: series mostly up to about 57 µM; nearly all actives have a fitted effect of over 65% in size
The depositor's hits bear a star; [ ] = remark or other dose. Calls follow the shape of the dose curve; as a rule, active = well fitted curve in the direction sought with a large enough effect; inconclusive = small, poorly fitted or top-dose-only effect, or another doubt; inactive = no such curve, though single readings can be large; an effect the other way counts as inactive or inconclusive. % is scaled to controls: 0 for no effect and ±100 for the full control effect; potency is read from the fitted curve at half-maximal effect.

How did COC(=O)CCC(=O)OC1(C)C(=O)C2=CN(c3ccccc3)C(c3ccc(OC)cc3)=CC2=C(Br)C1=O (stereo not given) do in these assays?
VDR inh: inconclusive; ALOX12 inh: 40µM*; PLK1 PBD block: inconclusive

What do the screens show for `Cn1c(N)c(C(=O)CSc2ncn[nH]2)c(=O)n(C)c1=O`?
VDR inh: -18%; KAT2A inh: -25%; ALOX12 inh: -12%; PLK1 PBD block: -10%

Results for CNC(=S)N/N=C/c1cn(Cc2c(F)cccc2Cl)c2ccccc12 ?
VDR inh: -14%; KAT2A inh: -5%; ALOX12 inh: 25µM*; PLK1 PBD block: 3%

What do the screens show for `Oc1ccc(C(=S)N2CCCCC2)cc1`?
VDR inh: -13%; KAT2A inh: 1%[0.501 µM]; ALOX12 inh: inconclusive; PLK1 PBD block: 19µM*

What do the screens show for `CC(NC(=O)C1CCCC1)C1CCCO1` (stereo not given)?
ALOX12 inh: 9%

What do the screens show for `O=C(COC(=O)c1cc(C2CC2)nn1-c1ccccc1)Nc1ccccc1`?
ALOX12 inh: -21%

Results for CN(C)c1ccc(C(=S)N2CCCCCC2)cc1 ?
VDR inh: 2%; KAT2A inh: -4%; ALOX12 inh: 40µM*; PLK1 PBD block: inconclusive

Results for CCCOc1ccc(-c2nc(SCc3ccccc3)[nH]c(=O)c2C#N)cc1OC ?
VDR inh: -15%; KAT2A inh: -1%; ALOX12 inh: inconclusive; PLK1 PBD block: 27µM*

What do the screens show for `CC1(C)C2CCC1(C)C(OC(=O)CNc1ccccc1)C2` (stereo not given)?
VDR inh: -13%; KAT2A inh: -13%; ALOX12 inh: 10%; PLK1 PBD block: 19µM*

How did COc1ccc(CNC(=O)CCNS(=O)(=O)c2ccc(Br)s2)cc1 do in these assays?
VDR inh: -23%; KAT2A inh: -18%; ALOX12 inh: -1%; PLK1 PBD block: 30µM*

How did O=C(Nc1ccccc1)Nc1ccccc1Br do in these assays?
VDR inh: -12%; KAT2A inh: -2%; ALOX12 inh: 11µM*; PLK1 PBD block: -13%

How did COC(=O)c1c(NC(=O)Cn2cnc([N+](=O)[O-])n2)sc2c1CCC(C)C2 (stereo not given) do in these assays?
VDR inh: inconclusive; KAT2A inh: -17%; ALOX12 inh: inconclusive; PLK1 PBD block: 19µM*

What do the screens show for `O=C(O)CNS(=O)(=O)c1ccc2c(c1)Cc1cc(S(=O)(=O)NCC(=O)O)ccc1-2`?
VDR inh: 11%; KAT2A inh: -2%; ALOX12 inh: 8.9µM*; PLK1 PBD block: -3%

How did COc1ccc(C(=O)/C=C(\N)C(F)(F)F)c(O)c1 do in these assays?
VDR inh: 9%; KAT2A inh: -5%; ALOX12 inh: 40µM*; PLK1 PBD block: -7%

How did S=c1[nH]nc(-c2cc(-c3ccccc3)n[nH]2)n1/N=C/c1ccc(Br)s1 do in these assays?
VDR inh: 2%; KAT2A inh: -22%; ALOX12 inh: 25µM*; PLK1 PBD block: inconclusive

What do the screens show for `Nc1nnc(CSCc2ccc(Cl)cc2Cl)s1`?
VDR inh: -27%; KAT2A inh: -19%; ALOX12 inh: -12%; PLK1 PBD block: 19µM*

How did COc1ccc(C(C)=O)c(OS(=O)(=O)c2ccc3c(c2)CCC3)c1 do in these assays?
ALOX12 inh: -19%

Results for Cc1[nH]n(-c2ccccc2)c(=O)c1/C=N/NC(=O)c1cccc([N+](=O)[O-])c1 ?
VDR inh: 5%; KAT2A inh: -4%; ALOX12 inh: 375%; PLK1 PBD block: -4%

Results for COc1ccc(OCCCC(=O)Nc2nc(-c3ccccn3)cs2)cc1 ?
VDR inh: -8%; KAT2A inh: -18%; ALOX12 inh: -11%; PLK1 PBD block: 27µM*

What do the screens show for `CCOc1cc(-c2cc(-c3ccc(C)o3)nc(N)c2C#N)ccc1O`?
VDR inh: -13%; KAT2A inh: 2%; ALOX12 inh: inconclusive; PLK1 PBD block: -4%

What do the screens show for `O=c1oc2c(-c3cccc(F)c3)cc(O)cc2s1`?
VDR inh: 14%; KAT2A inh: -3%; ALOX12 inh: 35µM*; PLK1 PBD block: inconclusive

What do the screens show for `COc1ccc2ccccc2c1CN1CCSCC1`?
VDR inh: -4%; KAT2A inh: 0%; ALOX12 inh: 1.6µM*; PLK1 PBD block: 6%

Results for Cc1ccc(S(=O)(=O)c2cnc(SCC(=O)Nc3ccc4c(c3)OCCO4)[nH]c2=O)cc1C ?
VDR inh: -20%; KAT2A inh: -1%; ALOX12 inh: 0%

Results for C=CCN(CC=C)Cc1c(C)[nH]c2c(C)cc(C)cc2c1=O ?
ALOX12 inh: 9%

Results for CCCOC1CCCN(C(=O)c2ccc(OC3CCN(C(=O)CCOC)CC3)cc2)C1 (stereo not given) ?
VDR inh: -12%; KAT2A inh: -1%; ALOX12 inh: 18%; PLK1 PBD block: -2%

How did NC(=O)CN1CCN(c2nc3ccccc3nc2NS(=O)(=O)c2cccc(Cl)c2)CC1 do in these assays?
ALOX12 inh: 21%

What do the screens show for `COc1ccc(-c2noc(CC3CCN(C(=O)Cc4ccc(OC)c(Cl)c4)CC3)n2)cc1`?
ALOX12 inh: -1%

What do the screens show for `O=c1oc2ccccc2n1CCN1CCN(c2ccccc2F)CC1`?
ALOX12 inh: 35%

How did COc1ccccc1C(=O)N1CCN(c2oc(-c3cccc(Cl)c3)nc2C#N)CC1 do in these assays?
ALOX12 inh: 5%

Results for CC[n+]1c(/C=C/c2ccc(OC)c(OC)c2)ccc2ccccc21 ?
VDR inh: 0%; KAT2A inh: -25%; ALOX12 inh: 7.9µM*; PLK1 PBD block: -4%

What do the screens show for `O=C(O)CNS(=O)(=O)c1ccc2c(c1)C(=O)c1cc(S(=O)(=O)NCC(=O)O)ccc1-2`?
VDR inh: 5%; KAT2A inh: 2%; ALOX12 inh: 0%; PLK1 PBD block: -9%

What do the screens show for `Cn1c(N2CCN(C(=O)NCc3ccccc3)CC2)nc2ccccc21`?
VDR inh: 3%; KAT2A inh: 0%; ALOX12 inh: -21%; PLK1 PBD block: -7%

How did COc1ccc(C(=O)Nn2c(CCC(=O)O)ccc2-c2ccc(Cl)cc2)cc1OC do in these assays?
ALOX12 inh: 17%

What do the screens show for `CC(=O)Oc1cc2c(C(=O)NCCCN3CCOCC3)c(C)oc2c2ccccc12`?
VDR inh: -5%; KAT2A inh: 3%; ALOX12 inh: 145%; PLK1 PBD block: 30µM*

How did CC(C)c1ccc(C(N)=O)cc1 do in these assays?
ALOX12 inh: -3%

How did CCN(CC(=O)Nc1ccccc1C(F)(F)F)C(=O)Cc1ccc2c(c1)CCC2 do in these assays?
VDR inh: 0%; KAT2A inh: -1%; ALOX12 inh: -12%; PLK1 PBD block: 0%

Results for CCCNC(=O)CCn1c(=S)oc2ccccc21 ?
VDR inh: inconclusive; KAT2A inh: -5%; ALOX12 inh: -2%; PLK1 PBD block: 12µM*

How did Cc1ncsc1C(=O)NCCc1cccs1 do in these assays?
ALOX12 inh: 13%

Results for COc1ccc(NC2CCCN(C(=O)CSc3ccccn3)C2)cc1OC (stereo not given) ?
VDR inh: -11%; KAT2A inh: -11%; ALOX12 inh: -2%; PLK1 PBD block: 24µM*

What do the screens show for `O=S(=O)(c1ccc(Cl)cc1)N1CCSC1c1ccco1` (stereo not given)?
VDR inh: -10%; KAT2A inh: -6%; ALOX12 inh: inconclusive; PLK1 PBD block: -10%
